What all share (experiment): DAPPL (digital affinity profiling via proximity ligation, sequencing); 10 mM Tris-HCl pH 7.5, 50 mM NaCl, 1 mM DTT, 4% glycerol, room temperature, 30 min; GST-TFs on glutathione beads, 16-mer random dsDNA library, 0.1% formaldehyde crosslink after washing; high values mean tight binding
One test concerns the target T1, FEV (Homo sapiens, UniProt Q99581 1-238).
T1 sequence: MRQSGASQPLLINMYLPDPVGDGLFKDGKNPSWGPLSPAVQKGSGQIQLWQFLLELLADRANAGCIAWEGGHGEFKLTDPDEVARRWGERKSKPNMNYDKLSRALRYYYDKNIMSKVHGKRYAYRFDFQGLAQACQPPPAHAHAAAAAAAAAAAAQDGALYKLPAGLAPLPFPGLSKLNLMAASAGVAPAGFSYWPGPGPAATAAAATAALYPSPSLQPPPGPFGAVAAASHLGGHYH
Conditions: protein: recombinant; tags: N-terminal GST; dsDNA, one strand shown. In short, it runs like this:
(§1)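 In yeast, human transcription factors were expressed with a GST fusion, then pulled down on glutathione beads and given DNA barcodes. Pooled with a tag-only sample, they were exposed to 200 nmole of a 16-mer random double-stranded DNA library (Tris/NaCl/DTT/glycerol buffer, room temperature, 30 min), washed, crosslinked with 0.1% formaldehyde, proximity-ligated using BsaI/T4 ligase for 1 h at 37 °C, PCR-amplified and read on an Illumina NextSeq500. Each hexamer's frequency of reads for a factor, divided by the matching frequency for the tag-only sample, gives the binding signal.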

For the next test, the target named is ETV5 (Homo sapiens, UniProt P41161 1-510). To be noted: protein: recombinant; tags: N-terminal GST; dsDNA, one strand shown. In short, it runs like this: as §1
ETV5, sequence (P41161 whole entry): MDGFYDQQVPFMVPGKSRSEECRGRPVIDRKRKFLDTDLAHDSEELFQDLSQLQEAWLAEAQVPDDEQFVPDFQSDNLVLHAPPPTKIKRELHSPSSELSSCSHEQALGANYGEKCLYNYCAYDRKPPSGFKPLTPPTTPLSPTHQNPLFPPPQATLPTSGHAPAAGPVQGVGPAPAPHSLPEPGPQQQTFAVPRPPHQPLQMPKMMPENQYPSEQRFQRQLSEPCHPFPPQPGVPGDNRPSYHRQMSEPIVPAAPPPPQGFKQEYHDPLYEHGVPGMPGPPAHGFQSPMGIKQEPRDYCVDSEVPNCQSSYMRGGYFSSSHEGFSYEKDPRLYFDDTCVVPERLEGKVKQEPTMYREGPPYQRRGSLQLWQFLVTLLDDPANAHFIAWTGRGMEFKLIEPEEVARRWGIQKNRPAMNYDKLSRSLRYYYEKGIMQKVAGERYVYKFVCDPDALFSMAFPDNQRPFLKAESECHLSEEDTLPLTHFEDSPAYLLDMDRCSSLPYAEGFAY
The target of a further test is HSF1 (Homo sapiens, UniProt Q00613 1-529). Conditions: protein: recombinant; tags: N-terminal GST; chain copies: 3; dsDNA, one strand shown. The essentials: as §1
HSF1, sequence (Q00613 whole entry): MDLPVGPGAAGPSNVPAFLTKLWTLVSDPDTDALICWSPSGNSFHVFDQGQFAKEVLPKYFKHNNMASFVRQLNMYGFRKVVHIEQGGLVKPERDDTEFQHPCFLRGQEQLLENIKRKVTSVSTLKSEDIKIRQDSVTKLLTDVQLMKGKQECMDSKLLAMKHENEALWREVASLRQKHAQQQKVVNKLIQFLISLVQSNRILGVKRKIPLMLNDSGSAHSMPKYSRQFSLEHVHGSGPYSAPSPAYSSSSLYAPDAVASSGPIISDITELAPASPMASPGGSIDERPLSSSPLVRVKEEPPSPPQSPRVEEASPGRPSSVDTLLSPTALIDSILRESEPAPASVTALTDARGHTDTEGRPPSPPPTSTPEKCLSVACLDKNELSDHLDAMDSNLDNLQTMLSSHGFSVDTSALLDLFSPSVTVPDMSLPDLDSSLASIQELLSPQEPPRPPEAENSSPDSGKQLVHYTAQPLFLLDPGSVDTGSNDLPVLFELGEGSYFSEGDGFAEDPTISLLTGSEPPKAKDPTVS
The next test concerns the target T2, SPIC (Homo sapiens, UniProt Q8N5J4 1-248).
T2 sequence: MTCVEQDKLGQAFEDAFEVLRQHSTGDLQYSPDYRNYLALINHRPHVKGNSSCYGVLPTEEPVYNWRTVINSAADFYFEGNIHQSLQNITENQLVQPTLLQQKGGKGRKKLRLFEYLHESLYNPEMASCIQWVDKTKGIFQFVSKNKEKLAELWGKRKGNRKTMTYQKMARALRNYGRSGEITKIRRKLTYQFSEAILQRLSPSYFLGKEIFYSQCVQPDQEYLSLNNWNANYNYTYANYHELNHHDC
Conditions: protein: recombinant; tags: N-terminal GST; dsDNA, one strand shown. In short, it runs like this:
as §1

The next test addresses ELF4 (Homo sapiens, UniProt Q99607 1-663). Conditions: protein: recombinant; tags: N-terminal GST; dsDNA, one strand shown. In short, it runs like this:
as §1

Another test has as its target T3, ELK4 (Homo sapiens, UniProt P28324-2 1-405).
T3 sequence: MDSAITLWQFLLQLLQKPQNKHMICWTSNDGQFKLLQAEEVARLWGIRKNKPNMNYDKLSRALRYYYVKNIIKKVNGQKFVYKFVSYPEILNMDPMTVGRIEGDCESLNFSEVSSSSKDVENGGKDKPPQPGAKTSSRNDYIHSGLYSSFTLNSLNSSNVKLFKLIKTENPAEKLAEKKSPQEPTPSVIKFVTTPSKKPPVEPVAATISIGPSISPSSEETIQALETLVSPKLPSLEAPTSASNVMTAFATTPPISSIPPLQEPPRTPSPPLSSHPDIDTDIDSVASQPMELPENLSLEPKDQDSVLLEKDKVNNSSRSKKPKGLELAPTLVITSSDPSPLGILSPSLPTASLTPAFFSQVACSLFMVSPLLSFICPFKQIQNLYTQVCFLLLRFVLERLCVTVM
Conditions: protein: recombinant; tags: N-terminal GST; dsDNA, one strand shown. The essentials:
as §1

The next test addresses T4, ETV2 (Homo sapiens, UniProt O00321 1-342).
T4 sequence: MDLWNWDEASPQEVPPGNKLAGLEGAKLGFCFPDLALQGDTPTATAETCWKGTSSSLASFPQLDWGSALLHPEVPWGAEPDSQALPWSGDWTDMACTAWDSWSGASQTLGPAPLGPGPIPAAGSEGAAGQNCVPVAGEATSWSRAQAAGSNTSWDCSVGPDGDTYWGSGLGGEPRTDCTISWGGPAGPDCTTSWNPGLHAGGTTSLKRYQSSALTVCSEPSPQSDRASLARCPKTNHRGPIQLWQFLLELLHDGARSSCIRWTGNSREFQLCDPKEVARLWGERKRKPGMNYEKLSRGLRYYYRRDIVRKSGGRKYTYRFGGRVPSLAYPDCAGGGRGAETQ
To be noted: protein: recombinant; tags: N-terminal GST; dsDNA, one strand shown. In short, it runs like this:
as §1

In another test the target is T5, ELF3 (Homo sapiens, UniProt P78545 1-371).
T5 sequence: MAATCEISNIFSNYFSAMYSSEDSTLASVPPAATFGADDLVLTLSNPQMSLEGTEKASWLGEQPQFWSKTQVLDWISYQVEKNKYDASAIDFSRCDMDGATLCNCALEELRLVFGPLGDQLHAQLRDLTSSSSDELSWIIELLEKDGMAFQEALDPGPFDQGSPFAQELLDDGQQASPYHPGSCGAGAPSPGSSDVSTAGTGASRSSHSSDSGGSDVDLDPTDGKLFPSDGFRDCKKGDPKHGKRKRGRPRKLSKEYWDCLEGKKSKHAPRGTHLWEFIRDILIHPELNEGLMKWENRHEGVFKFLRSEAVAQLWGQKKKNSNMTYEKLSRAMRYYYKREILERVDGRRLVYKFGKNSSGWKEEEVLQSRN
Conditions: protein: recombinant; tags: N-terminal GST; dsDNA, one strand shown. The essentials:
as §1

In another test the target is CRX (Homo sapiens, UniProt O43186 1-299). To be noted: protein: recombinant; tags: N-terminal GST; dsDNA, one strand shown. The essentials:
as §1

The target in another test is ETV1 (Homo sapiens, UniProt P50549 1-477). To be noted: protein: recombinant; tags: N-terminal GST; dsDNA, one strand shown. The essentials:
as §1

Another test addresses T6, ERF (Homo sapiens, UniProt P50548 1-548).
T6 sequence: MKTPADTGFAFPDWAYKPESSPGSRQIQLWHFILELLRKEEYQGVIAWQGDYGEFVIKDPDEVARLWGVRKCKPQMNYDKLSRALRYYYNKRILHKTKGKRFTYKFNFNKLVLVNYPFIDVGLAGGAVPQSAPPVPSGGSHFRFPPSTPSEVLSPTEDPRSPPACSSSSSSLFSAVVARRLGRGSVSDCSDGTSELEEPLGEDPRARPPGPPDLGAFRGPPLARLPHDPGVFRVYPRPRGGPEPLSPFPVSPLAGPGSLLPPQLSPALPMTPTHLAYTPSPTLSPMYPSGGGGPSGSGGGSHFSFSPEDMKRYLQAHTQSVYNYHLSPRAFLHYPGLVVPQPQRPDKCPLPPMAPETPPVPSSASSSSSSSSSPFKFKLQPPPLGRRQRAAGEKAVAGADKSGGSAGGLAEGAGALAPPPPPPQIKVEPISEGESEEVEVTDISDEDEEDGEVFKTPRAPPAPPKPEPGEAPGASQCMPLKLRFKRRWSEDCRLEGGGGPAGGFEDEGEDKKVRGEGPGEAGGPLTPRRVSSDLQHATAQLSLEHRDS
To be noted: protein: recombinant; tags: N-terminal GST; dsDNA, one strand shown. The essentials:
as §1

A further test deals with T7, ETV3L (Homo sapiens, UniProt Q6ZN32 1-361).
T7 sequence: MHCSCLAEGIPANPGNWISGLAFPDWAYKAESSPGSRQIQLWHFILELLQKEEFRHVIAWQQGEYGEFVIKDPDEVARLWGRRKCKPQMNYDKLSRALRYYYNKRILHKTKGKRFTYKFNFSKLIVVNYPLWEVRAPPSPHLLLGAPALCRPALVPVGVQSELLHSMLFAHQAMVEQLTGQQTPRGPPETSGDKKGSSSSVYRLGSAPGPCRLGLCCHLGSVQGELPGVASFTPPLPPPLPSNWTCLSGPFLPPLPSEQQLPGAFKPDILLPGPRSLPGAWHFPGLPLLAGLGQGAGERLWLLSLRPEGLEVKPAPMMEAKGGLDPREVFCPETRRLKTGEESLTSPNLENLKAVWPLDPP
To be noted: protein: recombinant; tags: N-terminal GST; dsDNA, one strand shown. In short, it runs like this:
as §1

For a further test, the target named is T8, ETS2 (Homo sapiens, UniProt P15036 1-469).
T8 sequence: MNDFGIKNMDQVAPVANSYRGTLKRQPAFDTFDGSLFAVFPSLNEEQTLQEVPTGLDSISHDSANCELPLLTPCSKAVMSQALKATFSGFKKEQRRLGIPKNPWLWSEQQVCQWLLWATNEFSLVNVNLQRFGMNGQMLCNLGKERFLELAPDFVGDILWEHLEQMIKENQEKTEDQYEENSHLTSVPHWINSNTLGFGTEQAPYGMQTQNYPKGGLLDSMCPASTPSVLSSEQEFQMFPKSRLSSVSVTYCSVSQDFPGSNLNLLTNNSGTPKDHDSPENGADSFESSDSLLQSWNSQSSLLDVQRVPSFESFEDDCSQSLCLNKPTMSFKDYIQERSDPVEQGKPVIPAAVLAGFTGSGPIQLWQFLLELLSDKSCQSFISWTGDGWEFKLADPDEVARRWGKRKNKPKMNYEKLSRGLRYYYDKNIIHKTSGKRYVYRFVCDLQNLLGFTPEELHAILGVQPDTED
To be noted: protein: recombinant; tags: N-terminal GST; dsDNA, one strand shown. The essentials: as §1

A further test concerns the target T9, SPDEF (Homo sapiens, UniProt O95238 1-335).
T9 sequence: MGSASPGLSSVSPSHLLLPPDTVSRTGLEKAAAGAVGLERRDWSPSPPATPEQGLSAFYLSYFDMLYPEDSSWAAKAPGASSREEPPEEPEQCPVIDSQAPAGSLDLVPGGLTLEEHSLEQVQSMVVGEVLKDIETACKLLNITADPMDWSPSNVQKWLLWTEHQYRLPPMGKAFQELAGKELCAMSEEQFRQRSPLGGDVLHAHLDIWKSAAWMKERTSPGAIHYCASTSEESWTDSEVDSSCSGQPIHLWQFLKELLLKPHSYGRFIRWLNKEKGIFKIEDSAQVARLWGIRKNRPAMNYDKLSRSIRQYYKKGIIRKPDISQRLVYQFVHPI
Conditions: protein: recombinant; tags: N-terminal GST; dsDNA, one strand shown. In short, it runs like this: as §1

Another test concerns the target T10, ETV7 (Homo sapiens, UniProt Q9Y603 1-341).
T10 sequence: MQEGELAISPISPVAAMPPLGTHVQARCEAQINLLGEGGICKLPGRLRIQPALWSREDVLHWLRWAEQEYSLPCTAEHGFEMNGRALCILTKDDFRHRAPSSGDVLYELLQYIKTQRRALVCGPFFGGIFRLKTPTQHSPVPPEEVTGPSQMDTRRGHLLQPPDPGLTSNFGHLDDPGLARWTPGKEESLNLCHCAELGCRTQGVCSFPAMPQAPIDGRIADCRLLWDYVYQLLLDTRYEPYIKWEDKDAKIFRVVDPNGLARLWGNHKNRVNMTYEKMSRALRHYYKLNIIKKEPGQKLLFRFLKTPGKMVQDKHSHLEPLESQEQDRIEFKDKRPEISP
To be noted: protein: recombinant; tags: N-terminal GST; dsDNA, one strand shown. In short, it runs like this: as §1

Another test has as its target T11, ELF5 (Homo sapiens, UniProt Q9UKW6-2 1-255).
T11 sequence: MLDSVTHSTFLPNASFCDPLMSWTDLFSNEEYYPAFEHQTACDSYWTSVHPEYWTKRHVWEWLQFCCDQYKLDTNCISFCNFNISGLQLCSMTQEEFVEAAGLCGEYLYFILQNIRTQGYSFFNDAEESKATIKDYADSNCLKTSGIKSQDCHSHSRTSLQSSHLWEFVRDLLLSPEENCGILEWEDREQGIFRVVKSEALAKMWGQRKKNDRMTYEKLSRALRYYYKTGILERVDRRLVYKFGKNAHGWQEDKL
To be noted: protein: recombinant; tags: N-terminal GST; dsDNA, one strand shown. The essentials: as §1

Another test concerns the target T12, ETV3 (Homo sapiens, UniProt P41162-2 1-143).
T12 sequence: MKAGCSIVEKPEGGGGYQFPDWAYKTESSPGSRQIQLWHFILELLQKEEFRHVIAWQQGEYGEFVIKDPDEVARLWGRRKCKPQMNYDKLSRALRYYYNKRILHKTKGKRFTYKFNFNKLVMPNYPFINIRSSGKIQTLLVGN
To be noted: protein: recombinant; tags: N-terminal GST; dsDNA, one strand shown. The essentials:
as §1

The next test deals with ETV6 (Homo sapiens, UniProt P41212 1-452). To be noted: protein: recombinant; tags: N-terminal GST; dsDNA, one strand shown. The essentials: as §1
ETV6, sequence (P41212 whole entry): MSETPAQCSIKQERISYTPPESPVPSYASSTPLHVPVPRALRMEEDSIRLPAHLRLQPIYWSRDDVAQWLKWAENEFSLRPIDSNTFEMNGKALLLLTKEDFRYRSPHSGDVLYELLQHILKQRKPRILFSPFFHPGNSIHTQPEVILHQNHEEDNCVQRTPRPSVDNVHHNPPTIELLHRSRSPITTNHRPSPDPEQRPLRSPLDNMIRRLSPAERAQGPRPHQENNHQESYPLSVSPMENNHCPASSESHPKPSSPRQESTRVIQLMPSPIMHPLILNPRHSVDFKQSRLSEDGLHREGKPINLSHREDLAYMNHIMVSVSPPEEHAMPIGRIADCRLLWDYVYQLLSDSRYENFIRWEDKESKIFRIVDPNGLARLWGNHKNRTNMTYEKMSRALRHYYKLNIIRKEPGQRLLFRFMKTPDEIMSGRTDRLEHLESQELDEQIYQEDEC

CRX, sequence (O43186 whole entry): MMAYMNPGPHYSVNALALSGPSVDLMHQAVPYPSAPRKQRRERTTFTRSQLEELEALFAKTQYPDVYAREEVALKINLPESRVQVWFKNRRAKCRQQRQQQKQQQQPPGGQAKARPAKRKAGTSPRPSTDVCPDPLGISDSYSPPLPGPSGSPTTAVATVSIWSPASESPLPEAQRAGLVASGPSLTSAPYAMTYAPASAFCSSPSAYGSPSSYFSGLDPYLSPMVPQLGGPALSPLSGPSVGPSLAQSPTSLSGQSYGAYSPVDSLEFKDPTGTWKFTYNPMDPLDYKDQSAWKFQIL
ELF4, sequence (Q99607 whole entry): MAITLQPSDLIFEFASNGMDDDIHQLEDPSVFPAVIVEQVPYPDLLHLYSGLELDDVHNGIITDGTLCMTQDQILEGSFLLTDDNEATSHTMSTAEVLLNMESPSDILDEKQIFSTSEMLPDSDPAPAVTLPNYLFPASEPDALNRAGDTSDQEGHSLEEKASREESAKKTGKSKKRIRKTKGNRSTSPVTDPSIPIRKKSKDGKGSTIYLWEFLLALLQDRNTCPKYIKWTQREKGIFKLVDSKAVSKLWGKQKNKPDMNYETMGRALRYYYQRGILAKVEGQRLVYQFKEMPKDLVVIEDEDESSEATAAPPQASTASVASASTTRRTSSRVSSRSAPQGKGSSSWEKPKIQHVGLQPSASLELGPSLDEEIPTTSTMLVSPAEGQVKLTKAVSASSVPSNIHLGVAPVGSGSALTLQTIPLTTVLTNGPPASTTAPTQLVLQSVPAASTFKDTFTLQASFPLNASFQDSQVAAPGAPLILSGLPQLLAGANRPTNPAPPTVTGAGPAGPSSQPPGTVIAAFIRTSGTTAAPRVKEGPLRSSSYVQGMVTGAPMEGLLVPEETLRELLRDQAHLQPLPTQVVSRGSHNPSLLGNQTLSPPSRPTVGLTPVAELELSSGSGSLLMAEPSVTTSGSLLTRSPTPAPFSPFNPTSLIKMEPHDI
ETV1, sequence (P50549 whole entry): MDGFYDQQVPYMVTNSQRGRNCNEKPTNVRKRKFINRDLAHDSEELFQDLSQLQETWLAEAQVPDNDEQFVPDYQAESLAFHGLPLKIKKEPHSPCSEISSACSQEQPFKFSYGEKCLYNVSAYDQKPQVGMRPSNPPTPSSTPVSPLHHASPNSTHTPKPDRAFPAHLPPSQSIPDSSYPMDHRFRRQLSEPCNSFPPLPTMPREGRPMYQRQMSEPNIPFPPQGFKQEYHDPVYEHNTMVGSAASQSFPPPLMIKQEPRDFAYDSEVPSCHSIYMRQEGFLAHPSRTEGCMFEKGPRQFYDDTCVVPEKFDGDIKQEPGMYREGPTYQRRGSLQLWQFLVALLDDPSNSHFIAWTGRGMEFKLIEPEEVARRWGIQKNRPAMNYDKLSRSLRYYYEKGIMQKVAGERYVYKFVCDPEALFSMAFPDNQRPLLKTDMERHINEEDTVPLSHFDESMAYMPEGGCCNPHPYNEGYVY

Consider CTTAGG, for which the binding signal with FEV was 1.11 fold enrichment (6-mer frequency, TF over GST control); with ETV5 it was 1.15 fold enrichment (6-mer frequency, TF over GST control); with HSF1, 1.29 fold enrichment (6-mer frequency, TF over GST control); with SPIC, 1.3 fold enrichment (6-mer frequency, TF over GST control); with ELF4 it was 1.16 fold enrichment (6-mer frequency, TF over GST control); with ELK4, 1.04 fold enrichment (6-mer frequency, TF over GST control). For the same sequence, the binding signal was 1.23 fold enrichment (6-mer frequency, TF over GST control) with ETV2; 1.49 fold enrichment (6-mer frequency, TF over GST control) with ELF3; 1.8 fold enrichment (6-mer frequency, TF over GST control) in the test with CRX; 1.19 fold enrichment (6-mer frequency, TF over GST control) with ETV1; 1.12 fold enrichment (6-mer frequency, TF over GST control) with ERF; 1.01 fold enrichment (6-mer frequency, TF over GST control) with ETV3L. Besides, the binding signal in the test with ETS2 was 1.23 fold enrichment (6-mer frequency, TF over GST control); with SPDEF, 1.06 fold enrichment (6-mer frequency, TF over GST control); in the test with ETV7 it was 1.17 fold enrichment (6-mer frequency, TF over GST control); in the test with ELF5 it was 1.11 fold enrichment (6-mer frequency, TF over GST control); with ETV3, 1.1 fold enrichment (6-mer frequency, TF over GST control); with ETV6 it was 1.15 fold enrichment (6-mer frequency, TF over GST control).

For the origin of these results see PMC7862700, “An all-to-all approach to the identification of sequence-specific readers for epigenetic DNA modifications on cytosine”.
